Measured values reported in PubChem BioAssay (NCI).
Compounds without any hit were thinned out: in the full panel of roughly 83,000, 20% have a hit.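 The test compound was applied at a single concentration to cells in 96-well plates for 48 hours, and percent growth was recorded.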 A number with no mark means an inactive call. Activity calls are given as the source filed them. The calls were made as follows: active = growth percent below 10; inactive = the rest.

How the values were obtained:
Test in all cases: NCI-60 one-dose screen, 48 h (100 = growth as untreated, 0 = no growth, -100 = all killed)
Settings in all cases: 10 µM unless noted
[1] = tested on: NCI-H23 lung
[2] = tested on: NCI-H226 lung
[3] = tested on: NCI-H322M lung
[4] = tested on: HOP-62 NSCLC
[5] = tested on: NCI-H460 lung
[6] = tested on: NCI-H522 lung
[7] = tested on: A549/ATCC NSCLC
[8] = tested on: 786-0 renal
[9] = tested on: COLO 205 colon
[10] = tested on: DU-145 prostate

## Cc1nnc(Nc2ccc(NC(=O)Nc3ccc(Cl)cc3)cc2)c2ccccc12
[1]
  growth: 48.8%
[2]
  growth: 71.9%
[3]
  growth: 47.8%
[4]
  growth: 4.62% (active)
[5]
  growth: 26.1%
[6]
  growth: 30.3%
[7]
  growth: 26.4%
[8]
  growth: -27.8% (active)
[9]
  growth: 28.2%
[10]
  growth: 57.8%

## N#Cc1cnc2cc(OC[C@H](O)CO)c(NC(=O)CC3CSSC3)cc2c1Nc1ccc(OCc2cccc(F)c2)c(Cl)c1
[1]
  growth: -73.4% (active)
[2]
  growth: -62.3% (active)
[3]
  growth: -85.4% (active)
[4]
  growth: -60.8% (active)
[5]
  growth: -70.7% (active)
[6]
  growth: -68.3% (active)
[7]
  growth: -69.3% (active)
[8]
  growth: -63.2% (active)
[9]
  growth: -79.4% (active)
[10]
  growth: -93.5% (active)

## CCOc1cccc(C2CC(=O)Nc3cc4c(cc32)OCO4)c1 (stereo not given)
[1]
  growth: 77.9%
[2]
  growth: 65%
[3]
  growth: 91.1%
[4]
  growth: 87%
[5]
  growth: 94.2%
[6]
  growth: 66.5%
[7]
  growth: 94.2%
[8]
  growth: 93.4%
[9]
  growth: 96.8%
[10]
  growth: 94.5%

## COc1ccc2nc3cc(Cl)ccc3c(N3CCN(c4ccnc(Nc5ccc(F)cc5)n4)CC3)c2c1
[1]
  growth: 89.3%
[2]
  growth: 98.5%
[3]
  growth: 97.7%
[4]
  growth: 92.9%
[5]
  growth: 94%
[6]
  growth: -5.18% (active)
[7]
  growth: 79.5%
[8]
  growth: 70.4%
[9]
  growth: 108%
[10]
  growth: 93.1%

## COc1ccc(C2CC(c3cccc(Nc4ccnc5cc(Cl)ccc45)c3)=NN2C=O)cc1 (stereo not given)
[1]
  growth: 10.7%
[2]
  growth: 46.3%
[3]
  growth: 62.5%
[4]
  growth: 27%
[5]
  growth: 11.2%
[6]
  growth: -35.5% (active)
[7]
  growth: 25.5%
[8]
  growth: 34.7%
[9]
  growth: -44.3% (active)
[10]
  growth: 2.95% (active)

## Cc1cc2c(cc1C)Nc1sc(NC(=O)CN3CCN(C)CC3)nc1C(=O)N2
[1]
  growth: 102%
[2]
  growth: 105%
[3]
  growth: 105%
[4]
  growth: 94.5%
[5]
  growth: 101%
[6]
  growth: 86.3%
[7]
  growth: 100%
[8]
  growth: 98.9%
[9]
  growth: 112%
[10]
  growth: 108%

## CC(C)C(=O)Cc1cnccn1
[1]
  growth: 93.7%
[2]
  growth: 110%
[3]
  growth: 103%
[4]
  growth: 106%
[5]
  growth: 103%
[6]
  growth: 109%
[7]
  growth: 96.5%
[8]
  growth: 109%
[9]
  growth: 113%
[10]
  growth: 111%

## CCCCSc1cc(C)nc(N)n1
[1]
  growth: 95.9%
[2]
  growth: 98.6%
[3]
  growth: 97.1%
[4]
  growth: 91.5%
[5]
  growth: 103%
[6]
  growth: 94.9%
[7]
  growth: 97.8%
[8]
  growth: 95.6%
[9]
  growth: 112%
[10]
  growth: 105%

## C=CC1=C(C(=O)O)N2C(=O)[C@@H](NC(=O)/C(=N\O)c3csc(N)n3)[C@H]2SC1 (stereo in doubt)
[1]
  growth: 96%
[2]
  growth: 101%
[3]
  growth: 109%
[4]
  growth: 105%
[5]
  growth: 105%
[6]
  growth: 106%
[7]
  growth: 99.4%
[8]
  growth: 105%
[9]
  growth: 103%
[10]
  growth: 113%

## COc1ccc(-c2csc(NC(=O)c3cc(OC)c(OC)c(OC)c3)n2)cc1
[1]
  growth: 114%
[2]
  growth: 94.1%
[3]
  growth: 99.1%
[4]
  growth: 91.2%
[5]
  growth: 103%
[6]
  growth: 107%
[7]
  growth: 102%
[8]
  growth: 102%
[9]
  growth: 105%
[10]
  growth: 112%

## NS(=O)(=O)c1ccc(NC2=C(Cl)C(=O)c3ccccc3C2=O)cc1
[1]
  growth: 80.9%
[2]
  growth: 61.9%
[3]
  growth: 113%
[4]
  growth: 102%
[5]
  growth: 116%
[6]
  growth: 70.1%
[7]
  growth: 112%
[8]
  growth: 104%
[9]
  growth: 95.2%
[10]
  growth: 142%

## COc1ccc(C(=O)Nc2nc(-c3ccc(Cl)cc3)cs2)cc1
[1]
  growth: 114%
[2]
  growth: 95.6%
[3]
  growth: 86.8%
[4]
  growth: 90.8%
[5]
  growth: 105%
[6]
  growth: 105%
[7]
  growth: 100%
[8]
  growth: 108%
[9]
  growth: 102%
[10]
  growth: 111%

## CC(C)c1nc(N(C)S(C)(=O)=O)nc(-c2ccc(F)cc2)c1/C=C/[C@@H](O)C[C@@H](O)CC(=O)O
[1]
  growth: 109%
[2]
  growth: 105%
[3]
  growth: 93.9%
[4]
  growth: 108%
[5]
  growth: 118%
[6]
  growth: 69.9%
[7]
  growth: 97.9%
[8]
  growth: 106%
[9]
  growth: 105%
[10]
  growth: 103%
